A selection: hits, their analogues and other compounds. The true share with any hit is near 16%.
DT40 TDP1 CPT – qHTS for Inhibitors of human tyrosyl-DNA phosphodiesterase 1 (TDP1): qHTS in cells in presence of CPT; chicken DT40 Tdp1-/-;hTDP1 cells + 20 nM CPT, ATP luminescence, 48 h; Potency, µM (series often up to 46.2 µM), inactives show top-dose activity change, negative = growth inhibition, most hits filed as inhibitors; 12% of 420,000 active; note: potency is the fitted concentration of half-maximal effect; % is set by controls: 0 for no effect and ±100 for the full control effect; nearly all actives have a fitted effect of over 55% in size
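Chicken DT40 Tdp1-/- cells stably complemented with human TDP1 were seeded at 400 cells/well in medium containing 20 nM camptothecin, exposed to pin-transferred compounds, and grown at 37 °C for at least 48 hr. Viability was read as ATP luminescence.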
uPA surface inh – qHTS for Inhibitors of Cell Surface uPA Generation | Potency, µM (titrated, usually from 38.3 µM), for inactives: top-dose activity change, negative = inhibition, hits mostly inhibitors | 0.31% of 330,000 active | AID 540303, 2011 | cell surface uPA generation assay, qHTS; active = well fitted inhibition curve with a large enough effect; inconclusive = small, poorly fitted or top-dose-only effect; inactive = no such curve, though single readings can be large or run the other way; tested in mouse RAW 264.7 cells; note: potency is the fitted concentration of half-maximal effect; % is set by controls: 0 for no effect and ±100 for the full control effect; nearly all actives have a fitted effect of over 55% in size
miR-21 reporter – qHTS Assay for Modulators of miRNAs and/orActivators of miR-21; HeLa miR-21 FLuc reporter, luciferase, 48 h; 340,000 tested, under 10 active; Potency, µM (doses to about 38.3 µM), for inactives: top-dose activity change, positive = activation, actives largely listed as activators; AID 2288, 2010;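 note: % of control where 0% means no effect; miR-21 action dims this reporter so a rising signal means less miR-21 action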
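HeLa cells endogenously expressing miR-21, stably carrying CMV-driven firefly luciferase with a downstream miR-21 binding site, 2000 cells/well. Titrations up to approximately 40 uM, 48 hours; luciferase luminescence read.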
TDP1 inh – qHTS Assay for Inhibitors of Tyrosyl-DNA Phosphodiesterase (TDP1) | AID 485290, 2010 | Potency, µM (titrated, usually from 130 µM), inactives show at the highest dose activity change, negative = inhibition, usual class: inhibitors | recombinant TDP1, AlphaScreen DNA substrate cleavage | 0.28% of 350,000 active | Tyrosyl-DNA phosphodiesterase 1 (Homo sapiens), Q9NUW8; note: potency is the fitted concentration of half-maximal effect; % is set by controls: 0 for no effect and ±100 for the full control effect; nearly all actives have a fitted effect of over 40% in size
Target sequence (Q9NUW8 whole entry, looked up): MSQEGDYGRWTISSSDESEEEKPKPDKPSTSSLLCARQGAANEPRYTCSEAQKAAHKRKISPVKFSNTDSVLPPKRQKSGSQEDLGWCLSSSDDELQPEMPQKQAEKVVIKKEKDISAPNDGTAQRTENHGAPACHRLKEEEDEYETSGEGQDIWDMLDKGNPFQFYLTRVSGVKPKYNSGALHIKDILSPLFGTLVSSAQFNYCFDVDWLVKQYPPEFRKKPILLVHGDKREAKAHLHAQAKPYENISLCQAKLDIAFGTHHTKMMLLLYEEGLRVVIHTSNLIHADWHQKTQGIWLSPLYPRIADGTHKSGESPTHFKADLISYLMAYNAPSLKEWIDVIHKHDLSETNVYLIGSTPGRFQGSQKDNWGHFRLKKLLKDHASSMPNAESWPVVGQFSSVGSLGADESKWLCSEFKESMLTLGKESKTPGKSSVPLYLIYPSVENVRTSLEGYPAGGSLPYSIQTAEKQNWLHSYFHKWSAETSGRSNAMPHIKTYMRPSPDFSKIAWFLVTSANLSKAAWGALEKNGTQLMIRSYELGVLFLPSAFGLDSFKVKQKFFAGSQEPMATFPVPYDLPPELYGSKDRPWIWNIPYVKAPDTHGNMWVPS
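Here, a 5' biotin and 3' phosphotyrosine-FITC DNA oligonucleotide reports Tdp1 activity: intact substrate bridges AlphaScreen beads, while cleavage leaves a 3' phosphate and drops signal. All incubations at room temperature.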
TDP1 cell noCPT – qHTS for Inhibitors of human tyrosyl-DNA phosphodiesterase 1 (TDP1): qHTS in cells in absence of CPT; DT40 Tdp1-/- hTDP1 cells, no CPT, ATP luminescence, 48 h; Potency, µM (top dose mostly 46.2 µM), inactives show at the highest dose activity change, negative = growth inhibition, most hits filed as inhibitors; AID 686978, 2013; 15% of 420,000 active; note: potency is the fitted concentration of half-maximal effect; % is set by controls: 0 for no effect and ±100 for the full control effect; nearly all actives have a fitted effect of over 55% in size
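Cells were dispensed at 400 per well, compounds added by pin tool, plates incubated ≥48 hr at 37 °C, then CellTiter-Glo added for 30 min at room temperature before luminescence reading. Line: DT40 Tdp1-/- complemented with hTDP1; camptothecin omitted.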
An asterisk follows results filed as active; ? = inconclusive; . = no result shown; ! = a repeat was not active; [ ] = another dose, or the depositor's remark. Unless noted, calls come from the whole dose curve; as a rule, active = well fitted curve in the direction sought with a large enough effect; inconclusive = small, poorly fitted or top-dose-only effect, or another doubt; inactive = no such curve, though single readings can be large; an effect the other way counts as inactive or inconclusive.

SMILES | DT40 TDP1 CPT | uPA surface inh | miR-21 reporter | TDP1 inh | TDP1 cell noCPT
O=c1n(Cc2ccc(Cl)cc2)c2sc3c(c2c2ncnn12)CCCC3 | ? | -5% | -4% | 2% | 15µM*
CCc1ccc2[nH]c3nc(C)cc(C)c3c(=O)c2c1 | 4% | -5% | -30% | -3% | 0%
Cc1ccc(C)c(CN2C(=O)COc3ccccc32)c1 | -14% | 7% | -1% | -2% | -30%
CCOc1ccc(-c2cc(NC(=O)Nc3ccccc3C(F)(F)F)c(C(=O)OC)s2)cc1 | ? | . | -51% | 3% | ?
CCOc1ccc(C(=O)Nc2ccc(C(=O)OCc3cc(=O)n4c(C)csc4n3)cc2)cc1 | ? | . | ? | -14% | 16µM*
Cc1cccc(N2CCN(C(=O)c3cccc(NC4=NC5CS(=O)(=O)CC5S4)c3)CC2)c1C (configuration not stated) | 0% | -11% | 1% | . | ?
OC(c1ccc(F)c(F)c1)c1nc(-c2csc3ccccc23)cs1 (configuration not stated) | 23µM* | . | . | . | ?
CC(C)(C)CNC(=O)c1cccc2c1C(=O)c1ccc(-c3cc4ccccc4o3)cc1S2(=O)=O | 16µM* | -1% | . | 1% | ?
Cn1c(=O)c2c(nc(NCCOc3ccc(C(C)(C)C)cc3)n2C)n(C)c1=O | 1.5µM* | -4% | -1% | 3% | 1.8µM*
O=C(Nc1ccc(-c2ccc(N3CCCCC3)nn2)cc1)c1ccco1 | ? | -1% | . | . | 26µM*
Cc1ccc(N2C(=S)NC3c4cc(Cl)ccc4OC2(C)C3C(=O)N(C)C)cc1 (configuration not stated) | -12% | -6% | 9% | 5% | 3%
COc1cc(-c2coc3c(C(=O)Nc4ccc(C(C)C)cc4)cccc23)ccc1O | ? | . | . | . | 21µM*
Cc1cc2occ(CC(=O)N(C)CC(=O)Nc3ccc(F)cc3)c2cc1C | 12µM* | -15% | . | -3% | ?
COc1ccc(NC(=O)c2ccc(OCc3c(C)noc3C)c(OC)c2)cn1 | -23% | -2% | -3% | 5% | ?
Cc1cc(C)nc(N/N=C/c2cccc(Cl)c2)n1 | -20% | -5% | -27% | 5% | -22%
CCCNC(=O)C1CC(c2ccccc2[N+](=O)[O-])=NO1 (configuration not stated) | -1% | -1% | . | . | -3%
CCCCN1C(=N)N([C@@H](CCC)CN2CCC[C@H]2CN2C(N)=NC[C@@H]2Cc2ccccc2)C[C@H]1[C@H](C)CC | 13µM* | -1% | . | -15% | 12µM*
CCOC(=O)c1c(C)[nH]c(C)c1S(=O)(=O)NCC(=O)Nc1cc(C)ccc1OC | ? | . | 4% | 3% | -19%
O=C(NCCn1cc(SCc2ccc(C(F)(F)F)cc2)c2ccccc21)c1cccs1 | ? | . | -5% | 5% | ?
COc1ccc(C(CNC(=O)c2ccc(-c3ccccc3Cl)o2)N2CCOCC2)cc1 (configuration not stated) | 23µM* | -2% | . | 6% | 16µM*
Cc1ccc(C)c2sc(N3CCN(C(=O)c4ccco4)CC3)nc12 | ? | . | -6% | 8% | 18µM*
Cc1csc(NC(=O)c2ccc(Cn3nc(C)c(Br)c3C)o2)n1 | ? | -5% | 27% | 0% | 21µM*
COC(=O)c1ccccc1NC(=O)C1(c2cccs2)CCOCC1 | ? | . | -10% | 0% | 21µM*
Cn1cc(/C=C/c2cc[n+](C)cc2)c2cc(Cl)ccc21 | 0.65µM* | -6% | ? | . | 0.73µM*
CC(CCc1ccccc1)NC(=O)CNC(=O)c1ccccc1Br (configuration not stated) | 16% | 3% | -1% | 3% | 0%
SMILES | DT40 TDP1 CPT | uPA surface inh | miR-21 reporter | TDP1 inh | TDP1 cell noCPT
O=C(/C=C/c1ccc(Cl)cc1)NC(=S)Nc1ccc(NC(=O)c2ccco2)cc1 | ? | -16% | 20% | 3% | 8.2µM*
Fc1ccc(CNC(=S)Nc2ccccc2F)cc1 | -6% | -13% | -3% | 0% | -15%
COc1ccc(N(CC(=O)Nc2cccc(C(C)=O)c2)S(C)(=O)=O)cc1OC | 7% | -3% | -8% | -10% | -7%
COc1ccc(C2=NOC(C3(S(=O)(=O)c4ccccc4)CC(O)C3)C2)cc1 (configuration not stated) | -19% | -15% | . | . | -22%
COc1cc(Cl)cc(/C=C/c2ccc3ccccc3n2)c1OC(C)=O | ? | -11% | -80% | -8% | ?
CCOC(=O)N1CCN(S(=O)(=O)c2ccc(OC)c(Cl)c2Cl)CC1 | ? | 2% | -10% | 5% | 13µM*
CCN(c1ccccc1)S(=O)(=O)c1ccc(Cl)c(NC(=O)COC(=O)c2cccc(OC)c2O)c1 | ? | -1% | -9% | -2% | 18µM*
Cc1ccc(NC(=O)COc2ncnc3sccc23)cc1S(=O)(=O)N(C)C | -15% | 0% | -1% | 3% | -11%
O=C1C2C3C=CC(C3)C2C(=O)N1/N=C/c1cn(Cc2ccccc2)c2ccccc12 (configuration not stated) | 16µM* | -2% | -35% | 6% | ?
CCOC(=O)CN=C(NS(=O)(=O)c1ccc(Cl)cc1)c1ccccc1 | -7% | 1% | -1% | 0% | -23%
COc1ccc(C2C(C(C)=O)=C(O)C(=O)N2Cc2ccccc2)c(OC)c1 (configuration not stated) | 0% | 12% | -8% | . | -3%
CCCOc1ccccc1NC(=O)c1c(-c2ccccc2)noc1C | ? | ? | 7% | -4% | 8.2µM*
O=C(c1ccccc1)n1nc(-c2ccco2)nc1NCc1cccs1 | ? | . | -16% | 4% | ?
O=C(NCc1cccnc1)Nc1ccc(Cl)cc1 | 1% | 1% | -27% | 1% | -4%
CS(=O)(=O)c1ccc(C(=O)OCC(=O)NCC2CCCO2)cc1[N+](=O)[O-] (configuration not stated) | 10µM* | . | . | 1% | 7.9µM*
